# Ba/F3 V617F tox: lowers viability of Ba/F3 cells expressing EpoR and JAK2V617F; inhibition, % at 5.6 µM; hit rate 1.1% among 220,000; ATP luminescence;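 active = inhibition above the campaign mean plus 3 SD over all tested compounds, cut at about 24% in these data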;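 also: cytokine-independent growth of Ba/F3 cells driven by EpoR plus mutant JAK2; 0% = DMSO-treated cells and 100% = JAK inhibitor I control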
# APP transl inh: APP translation inhibition | SH-SY5Y APP 5'UTR-luciferase reporter, luminescence | inhibition, % at 2 µM | hit rate 0.82% among 190,000;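 active = inhibition above a set limit, derived from the sample mean plus 3 SD, cut at about 45% in these data; inconclusive = one replicate passes the limit while the other fails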
# BaF3 parental: reduces parental Ba/F3 cell viability, JAK2V617F counter-screen | hit rate 1.1% among 220,000 | inhibition, % at 5.6 µM | CellTiter-Glo ATP luminescence | AID 1486;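 active = inhibition above a per-campaign cutoff, the mean inhibition of all tested compounds plus 3 SD, cut at about 27% in these data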;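 also: 0% = DMSO wells and 100% = JAK Inhibitor I control wells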
# aSyn 5UTR inh: MLPCN primary screen, SNCA 5' untranslated region. alpha-synuclein 5'UTR reporter, inhibitor activity. inhibition, % (tested at 7.5 µM). hit rate 0.82% among 300,000. AID 1813; in the data active = inhibition above about 60%; inconclusive = no clear call, values can overlap the other calls;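 also: H4 neuroglioblastoma cells stably carrying SNCA 5'UTR luciferase fusion; 0% = DMSO wells and 100% = positive control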
# KLF5 inh: inhibitors of KLF5 expression; DLD-1 KLF5 promoter-luciferase reporter, luminescence; inhibition, % at 5 µM; hit rate 0.23% among 290,000; AID 1700;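 active = inhibition above a per-plate limit of that plate's mean compound inhibition plus 3 SD, cut at about 60% in these data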;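 also: 0% = DMSO wells and 100% = LY294002 at 200 µM; higher means less KLF5 promoter-driven luciferase light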
# IEC-6 cytotox: IEC-6 cytotoxicity, counter-screen for KLF5 inhibitors; inhibition, % at 5 µM; hit rate 0.78% among 290,000; luminescence viability;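 also: 0% = plate median of test compound wells and 100% = cytotoxic reference compound wells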
# IEC-6 tox confirm: confirmation of cytotoxic compounds in rat IEC-6 intestinal epithelial cells. shares compounds with IEC-6 cytotox. hit rate 63% among 1,900. IEC-6 rat intestinal epithelial viability, luminescence. inhibition, % at 5 µM;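 also: 0% = vehicle and 100% = reference cytotoxic drug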
# Numbers without * were called inactive; ? = inconclusive; / = no result given. In the library only some 2.2% were active in any assay of this set; here they are far more common. Rule as the data show it, unless noted: active = inhibition above about 22%; inactive = the rest.
SMILES,Ba/F3 V617F tox,APP transl inh,BaF3 parental,aSyn 5UTR inh,KLF5 inh,IEC-6 cytotox,IEC-6 tox confirm
COCCN(C(=O)Nc1ccccc1OC)c1nc2ccccc2s1,/,/,/,-0.7,-27.8,45.1*,31.3*
CCN(C(=O)CSc1nc2ccccc2o1)c1c(N)n(Cc2ccccc2)c(=O)[nH]c1=O,/,/,/,2.4,/,/,/
N/C(=N\OC(=O)c1ccc(Cl)cc1[N+](=O)[O-])c1ccccn1,/,/,/,-165.1,-111.2,7.4,/
O=C(CN1C(=O)/C(=C\c2cccc(Cl)c2)Oc2ccccc21)N1CCN(c2ccccn2)CC1,1.2,10.7,8.7,6.2,-38.6,3.0,/
CC(CCc1ccccc1)NS(=O)(=O)c1ccc(Cl)c(C(=O)O)c1 (centres undefined),/,/,/,-6.0,-31.4,-0.1,/
Cc1cc(C)c2c(c1)/C(=N/NS(=O)(=O)c1ccccc1)CCC2,-3.3,17.7,0.3,17.6,-21.5,6.2,/
COc1ccc(NC(=O)CN(C)C(=O)c2ccc3c(c2)S(=O)(=O)N=C2CCCCCN23)cc1,/,/,/,2.4,-35.2,-12.6,/
CC1CCN(c2ccc(C(=O)NCc3ccco3)cc2[N+](=O)[O-])CC1,2.4,-13.1,8.4,11.4,-23.8,3.9,/
CCOc1ccccc1NC(=O)c1nc(S(=O)(=O)Cc2cccc(C)c2)ncc1Cl,/,/,/,88.0*,27.9,72.8*,29.8*
COc1ccc(CSc2ncnc3sccc23)cc1F,-0.1,-6.2,-1.0,-17.6,-16.3,-5.7,/
Cc1cc(C(C)(C)C)cc(C)c1COC(=O)c1cccnc1,/,/,/,14.8,0.8,-9.2,/
O=C(CC1CC2CCC1C2)Nc1nc(-c2ccccn2)cs1 (centres undefined),4.0,-37.2,7.2,-15.3,-34.3,28.7*,6.4
C/C(=N\Nc1nc(C)cc(-c2ccccc2)n1)c1ccccc1,/,/,/,-101.9,-29.1,26.4*,8.0
Cc1nnc(NC(=O)c2nc(S(=O)(=O)Cc3ccccc3C)ncc2Cl)s1,/,/,/,-38.7,19.5,68.9*,17.0
COc1ccccc1CC(=O)Nc1cccc(S(=O)(=O)N2CCOCC2)c1,/,/,/,-0.6,-26.4,-1.1,/
Cc1cc(C)cc(NS(=O)(=O)c2ccc3c(c2)c(=O)n(C)c(=O)n3C)c1,49.2*,14.8,66.6*,?,33.3,35.2*,33.3*
Cc1ccc(Cl)cc1NC(=O)Cn1nc(-c2cccs2)ccc1=O,/,/,/,-25.4,-24.4,12.4,/
Cc1ccc(C(=O)Nc2ccn(Cc3ccc(F)cc3)n2)o1,23.2,-5.7,2.0,-65.4,-43.6,74.4*,8.7
COC(=O)c1ccc2c(=O)[nH]c(COC(=O)c3c(-c4ccccc4Cl)noc3C)nc2c1,/,/,/,-7.6,/,/,/
Oc1ccc(-c2cnc(-c3ccc(O)cc3)nc2)cc1,/,/,/,-29.3,10.0,41.3*,13.5
COC(=O)Nc1ccc(S(=O)(=O)NNC(=O)c2c(O)c3ccccc3n(C)c2=O)cc1,/,/,/,26.2,-27.8,2.3,/
O=C(Nc1cc(=O)[nH]c(=O)[nH]1)c1cc(Cl)ccc1Cl,/,/,/,-64.9,45.1,45.0*,13.6
Cc1nsc2nc3c(F)c(F)c(F)c(F)c3cc12,/,/,/,-49.4,-2.5,29.4*,5.2
CCn1nc(C)cc1-c1nnc(Sc2ncc([N+](=O)[O-])s2)n1C,/,/,/,-14.5,11.6,101.9*,25.5*
CC(=O)c1ccc(N2CCN(S(=O)(=O)c3c(C)[nH]c(C)c3C(=O)N3CCCCC3)CC2)cc1,/,/,/,14.4,-21.9,-0.8,/
SMILES,Ba/F3 V617F tox,APP transl inh,BaF3 parental,aSyn 5UTR inh,KLF5 inh,IEC-6 cytotox,IEC-6 tox confirm
CCCCNc1cc(C)nc(NCc2ccccc2)n1,49.5*,-12.1,45.4*,-17.3,-7.8,23.3*,1.5
CCc1nnc(NC(=O)c2nc(S(=O)(=O)Cc3cccc(C)c3)ncc2Cl)s1,/,/,/,-114.5,14.7,40.7*,5.8
Cc1ccc(-c2ccnc3c(Br)c(C)nn23)cc1,/,/,/,24.8,-13.7,28.4*,19.0
Cc1ccc(NC(=S)N(CCCN2CCOCC2)Cc2ccco2)cc1,-2.8,-9.3,2.5,6.4,-0.1,-0.6,/
COc1ccc(Br)cc1/C=N/NC(=O)c1ccc(COc2ccc3c(c2)CCC3)o1,-2.3,-3.8,-0.1,-42.2,-48.1,2.5,/
Cc1nnc(N/N=C/c2ccc(-c3ccccc3F)o2)n1N,5.4,-35.8,7.9,-107.5,-97.9,102.2*,4.6
CCn1ncc(C2=NOC(C(=O)NCc3ccccc3)C2)c1C (centres undefined),80.4*,71.7*,77.6*,25.9,51.9,66.0*,57.2*
COc1cc(C(=O)O/N=C2/C=C(C)C(=O)C=C2C)cc(OC)c1OC,-4.2,-4.6,0.6,-16.5,-26.0,-6.2,/

# High-throughput results: PubChem BioAssay, several laboratories
